Laboratory results: PubChem BioAssay (EPA / NIEHS)
Results filed as inconclusive are left out. Calls of active or inactive are those of the source. How the source made its calls: active means hit-call score of the fitted dose curve at least 0.9, where 1 is the maximum; inconclusive means response in the unintended direction; inactive means score below 0.9.

Tests used:
[1] = ACEA_AR_antagonist_AUC_viability: ACEA Biosciences xCELLigence Real-Time Cell Analysis on Androgen Receptor Antagonism for Viability (AID 2283776);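 further: 22Rv1 human prostate cancer cells growing on impedance electrode plates; area under impedance growth curve at 80 h after dosing as viability; hits lower the growth signal relative to DMSO meaning cytotoxicity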
In short: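 Real-time electrical impedance tracks 22Rv1 proliferation after continuous compound exposure (top 100 uM final, 1:4 steps, 8 concentrations). The 80 h area-under-curve serves as the cytotoxicity readout relative to DMSO.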

[2] = ACEA_ER_AUC_viability: ACEA Biosciences xCELLigence Real-Time Cell Analysis on Estrogen Receptor Agonism for Viability (AID 2283782);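 further: hit means loss of impedance signal meaning reduced cell growth or viability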
In short: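 T-47D; phenol red-free RPMI1640 + 10% CS-FBS; 8 conc., 1:4 serial, max 100 uM final, ≤0.5% DMSO; n = 2; continuous exposure; impedance monitored to 80 h post-dose; AUC vs DMSO.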

[3] = ATG_M_06_XSP2: Attagene TRANS-FACTORIAL Multi-Species (XSP2) HepG2 Assay for M06 Transcription Factor (Internal Marker) (AID 2283811);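 further: internal background marker reporter mRNA measured by RT-PCR and capillary electrophoresis; hits are increases in signal above the DMSO baseline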
In short: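 HepG2, multiplexed reporter transfection; 24 h dosing; AR stimulated with 3 nM 6-alpha-fluorotestosterone + 1.5 nM norgestrel; RNA → RT-PCR → 6-FAM primer extension → HpaI → CE. Positive direction vs DMSO.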

[4] = test system: turtle Estrogen Receptor (ERa), gene 101933533; assay: ATG_trERa_XSP2: Attagene TRANS-FACTORIAL Multi-Species (XSP2) HepG2 Assay for turtle Estrogen Receptor (ERa) (AID 2283812);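 further: human HepG2 liver cells transiently expressing turtle ERa-Gal4 chimeric receptor; actives raise reporter signal above DMSO so AC50 reflects agonist activity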
In short: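 HepG2 cells transiently transfected with GAL4-UAS reporter units expressing turtle ERa-Gal4 chimera. Reporter mRNA measured after 24 h dosing by RT-PCR, fluorescent labelling and capillary electrophoresis; gain of signal fitted versus DMSO.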

[5] = ACEA_AR_agonist_AUC_viability: ACEA Biosciences xCELLigence Real-Time Cell Analysis on Androgen Receptor Agonism for Viability (AID 2283775)
In short: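 Read-out is area under the impedance curve at 80 h post-dose in 22Rv1 cells, with DMSO as baseline and signal loss taken as reduced viability. Compounds ran in duplicate from 100 uM final.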

[6] = test system: zebrafish Estrogen Receptor (ESR2B), gene 317733; assay: ATG_zfER2b_XSP1: Attagene TRANS-FACTORIAL Multi-Species (XSP1) HepG2 Assay for zebrafish Estrogen Receptor (ESR2B) (AID 2283773)
In short: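 Gain-of-signal endpoint relative to DMSO: reporter transcript levels quantified by RT-PCR and capillary electrophoresis after 24 h compound exposure of HepG2 cells expressing a zebrafish ER2b-Gal4 chimera.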

[7] = test system: frog Estrogen Receptor (ESR2), gene 100174814; assay: ATG_frER2_XSP1: Attagene TRANS-FACTORIAL Multi-Species (XSP1) HepG2 Assay for frog Estrogen Receptor (ESR2) (AID 2283774)
In short: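 Transactivation of an exogenous receptor-Gal4 fusion is tracked in transfected HepG2 cells via induced reporter transcript levels. After 24 h treatment, RT-PCR with capillary electrophoresis quantifies signal gain over DMSO.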

[8] = test system: frog Estrogen Receptor (ESR1), gene 398734; assay: ATG_frER1_XSP1: Attagene TRANS-FACTORIAL Multi-Species (XSP1) HepG2 Assay for frog Estrogen Receptor (ESR1) (AID 2283777)
In short: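 Human hepatoma HepG2 cells carried transiently transfected multiplexed Gal4-driven reporters and were exposed to test chemicals for 24 hours. Transcripts were quantified by fluorescent RT-PCR with capillary electrophoresis, referenced to DMSO.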

[9] = test system: zebrafish Estrogen Receptor (ESR2A), gene 317734; assay: ATG_zfER2a_XSP1: Attagene TRANS-FACTORIAL Multi-Species (XSP1) HepG2 Assay for zebrafish Estrogen Receptor (ESR2A) (AID 2283778)
In short: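 Cells were transfected, dosed for 24 h, then total RNA was isolated. After oligo(dT) reverse transcription, reporter sequences were amplified, FAM-labelled by primer extension, digested with HpaI and sized by capillary electrophoresis; DMSO served as baseline.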

[10] = target: chicken Estrogen Receptor (ESR1), ESR1 (gene 396099) (UniProt P06212); assay: ATG_chERa_XSP1: Attagene TRANS-FACTORIAL Multi-Species (XSP1) HepG2 Assay for chicken Estrogen Receptor (ESR1) (AID 2283779)
In short: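 Human liver HepG2, transient MRTU transfection (NR-Gal4 chimeras, GAL4-UAS reporters); 24 h compound exposure; 3 nM 6-alpha-fluorotestosterone in medium. Total RNA → RT-PCR → 6-FAM primer extension → HpaI → CE. Positive direction vs DMSO baseline.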

[11] = target: Estrogen receptor (Homo sapiens) (UniProt P03372); assay: ATG_hERa_XSP1: Attagene TRANS-FACTORIAL Multi-Species (XSP1) HepG2 Assay for human Estrogen Receptor (ESR1) (AID 2283780)
In short: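 HepG2 cells transiently transfected with GAL4-UAS reporter units and chimeric NR-Gal4 constructs; 24 h after dosing, reporter mRNA quantified by RT-PCR and capillary electrophoresis. Medium contained 3 nM 6-alpha-fluorotestosterone; activity fitted as gain-of-signal versus DMSO.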

[12] = test system: turtle Estrogen Receptor (ESR1), gene 101933533; assay: ATG_trERa_XSP1: Attagene TRANS-FACTORIAL Multi-Species (XSP1) HepG2 Assay for turtle Estrogen Receptor (ESR1) (AID 2283781)
In short: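 Activity was taken as gain of reporter transcript over DMSO controls. HepG2 cells carrying GAL4-UAS-driven reporters were exposed for 24 h before RNA was extracted and reporter sequences were measured by fluorescence after capillary separation.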

[13] = target: Estrogen receptor beta (Homo sapiens) (UniProt Q92731); assay: ATG_hERb_XSP1: Attagene TRANS-FACTORIAL Multi-Species (XSP1) HepG2 Assay for human Estrogen Receptor (ESR2) (AID 2283788)
In short: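 Measured endpoint is transcriptional gain of signal from a GAL4-UAS reporter controlled by chimeric ERβ in HepG2 liver cells. Exposure lasts 24 h alongside 3 nM 6-alpha-fluorotestosterone, with DMSO as negative control.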

[14] = ATG_M_19_XSP1: Attagene TRANS-FACTORIAL Multi-Species (XSP1) HepG2 Assay for M19 Transcription Factor (Internal Marker) (AID 2283798)
In short: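 HepG2 cells transiently transfected with multiplexed GAL4-UAS reporter units, dosed 24 h with 3 nM 6-alpha-fluorotestosterone present for partial AR stimulation. Reporter mRNA measured by RT-PCR with capillary electrophoresis; gain-of-signal fitted relative to DMSO.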

[15] = test system: zebrafish Peroxisome Proliferator-activated Receptor gamma (PPARg), gene 557037; assay: ATG_zfPPARg_XSP1: Attagene TRANS-FACTORIAL Multi-Species (XSP1) HepG2 Assay for zebrafish Peroxisome Proliferator-activated Receptor gamma (PPARg) (AID 2283801)
In short: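 HepG2 cells transiently transfected with GAL4-UAS reporter units including a zebrafish PPARg–GAL4 chimera, dosed 24 h with 3 nM 6-alpha-fluorotestosterone present. Reporter mRNA quantified by RT-PCR, FAM labelling, HpaI digestion and capillary electrophoresis; induction versus DMSO.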

[16] = target: Nuclear receptor subfamily 1 group I member 2 (Mus musculus) (UniProt O54915); assay: ATG_mPXR_XSP1: Attagene TRANS-FACTORIAL Multi-Species (XSP1) HepG2 Assay for mouse Pregnane X Receptor (PXR) (AID 2283803)
In short: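 Transiently transfected HepG2 cells expressing a receptor-Gal4 chimera drive a GAL4-UAS reporter; 3 nM 6-alpha-fluorotestosterone included. Reporter mRNA read 24 h post-dose by RT-PCR and capillary electrophoresis; gain of signal relative to DMSO.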

[17] = test system: turtle Thyroid Hormone Receptor, alpha (TRa), gene 101949057; assay: ATG_trTRa_XSP1: Attagene TRANS-FACTORIAL Multi-Species (XSP1) HepG2 Assay for turtle Thyroid Hormone Receptor, alpha (TRa) (AID 2283806)
In short: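 HepG2 cells transiently transfected with GAL4-UAS reporter units and chimeric receptor-Gal4 constructs, with 3 nM 6-alpha-fluorotestosterone present. Reporter mRNA was quantified 24 h after dosing by RT-PCR, 6-FAM labelling and capillary electrophoresis; gain of signal versus DMSO.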

[18] = ATG_XTT_Cytotoxicity_XSP1: Cytotoxicity Assessment in the Attagene TRANS-FACTORIAL Multi-Species (XSP1) HepG2 Assay (AID 2283810)
In short: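 XTT viability readout taken at 24 hours post-dosing in HepG2 liver cells co-treated with 3 nM 6-alpha-fluorotestosterone. Signal loss relative to DMSO controls reflects cytotoxicity.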

Measured: AC50

chicken Estrogen Receptor (ESR1), ESR1 (gene 396099), sequence (P06212 whole entry, looked up, the tested form may be a part): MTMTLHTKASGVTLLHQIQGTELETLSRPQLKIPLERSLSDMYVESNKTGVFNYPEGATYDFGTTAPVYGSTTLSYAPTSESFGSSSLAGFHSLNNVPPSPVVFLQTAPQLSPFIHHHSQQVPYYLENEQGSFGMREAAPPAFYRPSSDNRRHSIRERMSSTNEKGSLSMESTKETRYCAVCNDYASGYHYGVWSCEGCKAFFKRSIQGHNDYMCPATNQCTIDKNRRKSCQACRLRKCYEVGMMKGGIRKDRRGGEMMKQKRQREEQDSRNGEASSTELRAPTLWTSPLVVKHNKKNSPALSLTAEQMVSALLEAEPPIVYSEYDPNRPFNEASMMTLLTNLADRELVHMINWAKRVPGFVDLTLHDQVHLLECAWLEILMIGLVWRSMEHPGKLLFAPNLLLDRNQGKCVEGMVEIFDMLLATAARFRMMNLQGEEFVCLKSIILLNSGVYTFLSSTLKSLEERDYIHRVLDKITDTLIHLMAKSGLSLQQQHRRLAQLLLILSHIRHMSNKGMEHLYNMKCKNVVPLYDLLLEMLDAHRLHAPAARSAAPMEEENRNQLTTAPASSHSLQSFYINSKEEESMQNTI
Estrogen receptor (Homo sapiens), sequence (P03372 whole entry, looked up, the tested form may be a part): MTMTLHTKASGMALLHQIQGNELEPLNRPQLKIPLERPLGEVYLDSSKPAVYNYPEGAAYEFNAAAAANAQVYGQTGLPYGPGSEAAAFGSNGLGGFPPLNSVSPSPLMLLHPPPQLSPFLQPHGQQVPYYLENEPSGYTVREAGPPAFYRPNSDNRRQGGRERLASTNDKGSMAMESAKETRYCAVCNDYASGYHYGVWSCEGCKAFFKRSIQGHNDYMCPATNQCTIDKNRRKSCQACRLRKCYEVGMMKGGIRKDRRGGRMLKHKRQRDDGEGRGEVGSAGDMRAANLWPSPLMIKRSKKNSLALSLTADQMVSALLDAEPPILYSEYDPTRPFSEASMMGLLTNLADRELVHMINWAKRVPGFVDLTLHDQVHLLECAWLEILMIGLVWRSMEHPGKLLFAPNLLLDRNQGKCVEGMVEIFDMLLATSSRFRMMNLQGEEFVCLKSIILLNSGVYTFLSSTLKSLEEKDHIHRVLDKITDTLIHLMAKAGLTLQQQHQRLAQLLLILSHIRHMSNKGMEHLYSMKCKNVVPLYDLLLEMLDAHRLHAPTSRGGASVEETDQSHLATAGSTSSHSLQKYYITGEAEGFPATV
Estrogen receptor beta (Homo sapiens), sequence (Q92731 whole entry, looked up, the tested form may be a part): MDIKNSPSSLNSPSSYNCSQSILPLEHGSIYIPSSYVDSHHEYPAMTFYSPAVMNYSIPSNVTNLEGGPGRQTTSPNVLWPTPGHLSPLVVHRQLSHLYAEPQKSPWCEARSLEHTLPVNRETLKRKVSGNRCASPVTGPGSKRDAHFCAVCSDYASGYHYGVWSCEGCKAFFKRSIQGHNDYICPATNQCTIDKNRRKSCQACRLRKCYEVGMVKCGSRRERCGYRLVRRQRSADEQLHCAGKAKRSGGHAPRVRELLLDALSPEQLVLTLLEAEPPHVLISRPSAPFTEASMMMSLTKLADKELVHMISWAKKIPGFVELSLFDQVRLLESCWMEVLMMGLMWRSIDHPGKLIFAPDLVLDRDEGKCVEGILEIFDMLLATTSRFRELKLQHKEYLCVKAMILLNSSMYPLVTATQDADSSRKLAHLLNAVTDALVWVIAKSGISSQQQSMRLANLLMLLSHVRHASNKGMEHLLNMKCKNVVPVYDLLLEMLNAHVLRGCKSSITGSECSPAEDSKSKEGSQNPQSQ
Nuclear receptor subfamily 1 group I member 2 (Mus musculus), sequence (O54915 whole entry, looked up, the tested form may be a part): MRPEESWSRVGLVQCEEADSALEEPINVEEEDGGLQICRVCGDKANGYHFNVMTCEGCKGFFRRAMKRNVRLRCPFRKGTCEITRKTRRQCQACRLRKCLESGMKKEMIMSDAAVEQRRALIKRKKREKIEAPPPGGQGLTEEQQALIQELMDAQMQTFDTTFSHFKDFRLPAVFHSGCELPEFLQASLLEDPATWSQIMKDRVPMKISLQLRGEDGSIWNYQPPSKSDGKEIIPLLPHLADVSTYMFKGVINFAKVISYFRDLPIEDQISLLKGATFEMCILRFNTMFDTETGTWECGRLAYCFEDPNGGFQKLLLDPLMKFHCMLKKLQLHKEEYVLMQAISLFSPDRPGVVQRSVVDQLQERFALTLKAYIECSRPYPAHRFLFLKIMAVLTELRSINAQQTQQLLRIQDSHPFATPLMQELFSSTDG

Cc1cc(C)cc(O)c1
inactive: [1]

O=C(OCCOCCOCCOC(=O)c1ccccc1)c1ccccc1
inactive: [2] | [3] | [4]
active: [1] 195 nM

O=S(=O)(O)c1ccc2ccccc2c1
inactive: [5] | [1] | [2]

C(=C(c1ccccc1)c1ccccc1)c1ccccc1
active: [6] 50.4 nM | [7] 24.9 nM | [10] 198 nM | [11] 33.6 nM | [12] 20.8 nM | [2] 87100 nM | [13] 17 nM | [4] 39.9 nM
not listed: [5]
inactive: all other assays above

CCCCCCOC(=O)c1ccccc1
inactive: [5]

FC(F)(F)C(F)(F)C(F)(F)C(F)(F)C(F)(F)C(F)(F)C(F)(F)Br
inactive: [2]
